Measured values taken from PubChem BioAssay.
“And” between values parts separate entries of the source, which are not always exact repeats. Identical values can stand only once. The source made the active and inactive calls. Cut-off read from the data, not from the text of the source, unless noted: active = parasite load remaining mostly below about 12% (no sharp cut-off); inactive = mostly above about 10%.

Tests used:
[1] = P. berghei load reduction in hepatocytes – cell-based, HepG2, luciferase luminescence, HepG2 viability, primary screen (AID 624349);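 note: 100% = mean of DMSO negative control wells on the same plate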; conditions: P. berghei liver stage in HepG2, luciferase luminescence, concentration not given here; parasite load remaining: stronger effect = lower value; viability: measured here: HepG2 viability without parasites
[2] = compounds altering viability of human ES cells (AID 493140; call rule not given here;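 note: cells exposed to compounds for four days before counting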); conditions: human embryonic stem cell survival screen; stronger effect = higher value

| Compound | parasite load remaining [1] | viability [1] | survival [2] |
| --- | --- | --- | --- |
| O=C(O)/C=C/c1cc(Br)c(Br)c(Br)c1Br | 36.5% (inactive) | 98.8% |  |
| CC[C@H]1CN2CCc3cc(OC)c(OC)cc3[C@@H]2C[C@@H]1CC1NCCc2cc(OC)c(OC)cc21 (stereo not given in full) | 2.62% (inactive) | 61.4% | 0.25 (inactive) |
| Cc1cc2ncc(-c3ccccc3)nc2cc1C | 40.3% (inactive) | 74.4% | 100 (inactive) |
| COC(=O)C1=CO[C@@H](C)[C@@H]2CN3CCc4c([nH]c5ccccc45)C3C[C@H]12 (stereo not given in full) | 62.4% (inactive) | 77.2% | 5.92 (inactive) |
| CN1CCC23c4ccccc4NC1C21CCN(C)C3Nc2ccccc21 | 79.4% (inactive) | 76.7% | 4.92 (inactive) |
| CC(=O)NC1[C@@H](O)OC(CO)[C@@H](O)[C@H]1O[C@H](C)C(=O)O (stereo not given in full) | 82.1% (inactive) | 76.2% | 11.5 (inactive) |
| N#Cc1cnc2cnc(NCc3cccnc3)cc2c1NC1CCCCCC1 | 36% (inactive) | 65.1% |  |
| CC(=O)O[C@H]1C(=O)[C@@]2(C)[C@H](O)C[C@@H]3OC[C@]3(OC(C)=O)[C@@H]2[C@@H](OC(=O)c2ccccc2)[C@@]2(O)C[C@@H](OC(=O)[C@@H](O)[C@H](NC(=O)c3ccccc3)c3ccccc3)C(C)=C1C2(C)C | 172% (inactive) | 89.6% | 5 (inactive) |
| COC1CC(O[C@@H]2[C@H](C)[C@H](OC3OC(C)CC(N(C)C)C3OC(C)=O)[C@H](C)CC3(CO3)C(=O)[C@@H](C)C(OC(C)=O)[C@H](C)[C@H](C)OC(=O)[C@@H]2C)OC(C)C1OC(C)=O (stereo not given in full) | 86.6% (inactive) | 90.9% | 27.8 (inactive) |
| CS(=O)(=O)c1ccc(-c2nc(-c3ccc(F)cc3)c(-c3ccncc3)[nH]2)cc1 | 28.7% (inactive) | 88.5% | 113 (inactive) |
| CC1Cc2ccccc2N1NC(=O)c1ccc(Cl)c(S(N)=O)c1 (stereo not given) | 50.9% (inactive) | 94.8% | 17.1 (inactive) |
| Nc1n[nH]c(N)c1N=Nc1ccc(O)cc1 | 23.7% (inactive) | 93.1% |  |
| CN1[C@@H]2CC[C@H]1CC(OC(=O)[C@@H](CO)c1ccccc1)C2 (stereo not given in full) | 111% (inactive) | 89% | 13.1 (inactive) |
| C[C@H]1[C@H](C)CC[C@]2(C(=O)O)CC[C@]3(C)C(=CCC4[C@@]5(C)CC[C@H](O)C(C)(C)[C@@H]5CC[C@]43C)[C@H]12 (stereo not given in full) | 107% (inactive) | 92.7% | 11.2 (inactive) |
| CN=C(NC#N)NCCSCC1N=CN=C1C (stereo not given) | 100% (inactive) | 88.8% | 16.7 (inactive) |
| CC(=O)NC(CC(=O)O)C(=O)O (stereo not given) | 89% (inactive) | 77% | 11.8 (inactive) |
| CC(C)(CS)C(=O)N1CCC[C@@H]1C(=O)O | 94.4% (inactive) | 94.8% | 8.75 (inactive) |
| CC[C@@H]1OC(=O)[C@H](C)[C@H](O[C@H]2C[C@@](C)(OC)[C@@H](O)[C@H](C)O2)[C@@H](C)[C@@H](O[C@@H]2O[C@H](C)C[C@H](N(C)C)[C@H]2O)C(C)(O)C[C@@H](C)[C@@H]2NC(COCCOC)OC([C@H]2C)[C@]1(C)O (stereo not given in full) | 84.5% (inactive) | 77.5% | 4.33 (inactive) |
| CCOC(=O)[C@@H](CCc1ccccc1)NC(C)C(=O)N1CCC[C@@H]1C(=O)O (stereo not given in full) | 94.8% (inactive) | 91.7% | 25.8 (inactive) |
| COc1cc(OC)c2c(c1Cl)O[C@]1(C2=O)C(OC)CC(=O)C[C@H]1C (stereo not given in full) | 83.9% (inactive) | 93.9% | 13.2 (inactive) |
| Nc1nc2ncc(CNc3ccc(C(=O)N[C@H](CCC(=O)O)C(=O)O)cc3)nc2c(=O)[nH]1 | 51.4% (inactive) | 76.8% | 11.4 (inactive) |

| Compound | parasite load remaining [1] | viability [1] | survival [2] |
| --- | --- | --- | --- |
| Cc1cc(C=C2C(=O)C=CC2=O)cc(C)c1O | 28.7% (inactive) | 70.7% |  |
| C=C1CC[C@@H](O)C/C1=C/C=C1\CCC[C@]2(C)[C@@H]([C@H](C)/C=C/[C@@H](C)C(C)C)CC[C@@H]12 | 66.4% (inactive) | 88.3% | 8.25 (inactive) |
| Ic1cccc(CSc2nnc(-c3ccncc3)o2)c1 | 20.8% (inactive) | 98.7% |  |
| N#Cc1c(-c2ccccc2)cc(-c2cc(Br)ccc2O)[nH]c1=O | 30.2% (inactive) | 75.4% |  |
| CCCC(=O)Oc1ccc2[nH]c(C(=O)c3cc4ccccc4[nH]3)cc2c1 | 38.9% (inactive) | 104% |  |
| Cc1nc2cc3nc(-c4cccs4)cnc3cc2n1C | 6.62% (active) | 168% |  |
| O=C1NC(=O)c2c1c1c3ccccc3[nH]c1c1[nH]c3cc(Br)ccc3c21 | 60.6% (inactive) | 160% |  |
| Cc1nc(N)sc1-c1ccnc(Nc2cccc([N+](=O)[O-])c2)n1 | 60.6% (inactive) | 87.6% |  |
| COc1cc2ncn(-c3cc(OCc4ccc(S(C)(=O)=O)cc4)c(C(N)=O)s3)c2cc1OC | 30% (inactive) | 67.4% |  |
| c1ccc(-c2cnc(Nc3ccc(OCCN4CCCC4)cc3)s2)cc1 | 46.3% (inactive) | 100% |  |
| CCCCCCOC(=O)[C@]1(O)C[C@@H]2O[C@@]1(C)n1c3ccccc3c3c4c(c5c6ccccc6n2c5c31)C(=O)NC4 | 55.7% (inactive) | 93.7% |  |
| O=c1c(-c2ccc(F)cc2)c(-c2ccncc2)[nH]n1-c1ccc(Cl)cc1 | 36.4% (inactive) | 68.5% |  |
| CC#CC(=O)Nc1cc2c(Nc3ccc(F)c(Cl)c3)ncnc2cn1 | 50.6% (inactive) | 159% |  |
| O=C1NC(=O)C(c2cn(CCCO)c3ncccc23)=C1c1cnccn1 | 39.6% (inactive) | 97.4% |  |
| O=C1Nc2ccc(Cl)cc2/C1=C/c1cc(Cl)c(O)c(Cl)c1 | 28.5% (inactive) | 82.4% |  |
| CSc1nc(-c2ccnc(NC(C)c3ccccc3)c2)c(-c2ccc(F)cc2)[nH]1 (stereo not given) | 53.6% (inactive) | 77.8% |  |
| CCCOc1ccc(/C=C2\SC(=O)NC2=O)cc1 | 54.3% (inactive) | 111% |  |
| O=C(c1cc2cc(O)ccc2[nH]1)c1cc2cc(O)ccc2[nH]1 | 37.2% (inactive) | 97.4% |  |
| COC1=C[C@]23CCCN2CCc2cc4c(cc2[C@]3(C)C1OC(=O)[C@@](O)(CCCC(C)(C)O)CC(=O)O)OCO4 (stereo not given in full) | -0.16% (inactive) | 37.5% |  |
| O=c1[nH][nH]c2nnc(-c3c(-c4ccccc4)nn4ccccc34)cc12 | 41.8% (inactive) | 101% |  |
| COC1C=CC23c4cc5c(cc4CN(C[C@H]2O)[C@@H]3C1)OCO5 (stereo not given in full) | 2.19% (inactive) | 98.9% |  |

| Compound | parasite load remaining [1] | viability [1] | survival [2] |
| --- | --- | --- | --- |
| N#Cc1cnc2cnc(NCc3cccnc3)cc2c1Nc1ccc(F)c(Cl)c1 | 47.9% (inactive) | 84.2% |  |
| COc1cc2nccc(Oc3ccc(NC(=S)NC(=O)c4ccccc4C)cc3)c2cc1OC | 22.3% (inactive) | 80.3% |  |
| CCCCn1c2ccc(O)cc2c2c3c(c(-c4ccccc4Cl)cc21)C(=O)NC3=O | 56.2% (inactive) | 74.7% |  |
| CC(C)C(CO)Nc1nc(Nc2cccc(Cl)c2)c2ncn(C(C)C)c2n1 (stereo not given) | 30.5% (inactive) | 63.2% |  |
| O=Nc1c(-c2c(O)[nH]c3ccc(I)cc23)[nH]c2ccccc12 | 33.7% (inactive) | 156% |  |
| O=C(Nc1cccc(Nc2nccc(Nc3cccc(C(F)(F)F)c3)n2)c1)C1CC1 | 36.9% (inactive) and 34.4% (inactive) | 99.7% and 89.6% |  |
| N#CCCc1ccc2c(c1)-c1[nH]c3ccc([N+](=O)[O-])cc3c1CC(=O)N2 | 64.4% (inactive) | 120% |  |
| O=C1C(C2=C3C(=Nc4ccccc43)/C(=C\c3ccc(O)cc3)C2=O)=C2C(=Nc3ccccc32)/C1=C\c1ccc(O)cc1 | 52% (inactive) | 71.2% |  |
| O=C(O)Cc1c2ccccc2n2c1[nH]c(=O)c1ccccc12 | 35.1% (inactive) | 170% |  |
| CC[C@H](CO)Nc1nc(NCc2ccccc2O)c2ncn(C(C)C)c2n1 | 34.4% (inactive) | 146% |  |
| Cc1nc(-c2ccccc2)c(-c2ccncc2)o1 | 46.9% (inactive) | 64.2% |  |
| CC(C)n1cnc2c(Nc3cccc(Cl)c3)nc(NCCO)nc21 | 37.9% (inactive) | 90.9% |  |
| CC(=O)NC1SCCC1=O (stereo not given) | 139% (inactive) | 87.1% |  |
| O=C(c1ccccc1)c1ccc(N2CCOCC2)cc1O | 40.6% (inactive) | 74.9% |  |
| CCc1[nH]c(-c2ccc(OC)cc2)nc1-c1ccncc1 | 30.1% (inactive) | 82.4% |  |
| c1ccc2c(-c3ccncc3)c[nH]c2c1 | 30.9% (inactive) | 66.5% |  |
| CC(=O)c1ccc(N2CCOCC2)cc1O | 38.3% (inactive) | 110% |  |
| CCN(CC)CCNC(=O)c1c(C)[nH]c(/C=C2\C(=O)Nc3ccc(Cl)cc32)c1C | 49.7% (inactive) | 69.1% |  |
| N=c1ccn2c(n1)O[C@@H]1C2O[C@H](CO)[C@H]1O (stereo not given in full) | 234% (inactive) | 85% |  |
| O=C(Nc1ccc(Cl)cc1)c1ccccc1NCc1ccncc1 | 39.8% (inactive) | 69% |  |
| O=C1c2ccccc2-c2nc3nnnn3nc21 | -1.07% (inactive) | 0.01% |  |
